Data as given in PMC4336329 (PLoS ONE, 2015).
Out of some 310,000 compounds screened, about 14,000 (4.5%) showed an effect of 50% or more. Effects have a minus sign here. The list comes from a sample in which strong results are over-represented; it also holds similar structures and randomly drawn compounds.
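Also: peak tail current of the secondary pulse compared with the same well before compound.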

Each molecule was assayed against human ether-à-go-go-related gene (hERG) potassium channel (human, UniProt Q12809) (assay: primary screen, population patch clamp on CHO cells stably expressing hERG; higher = less effect of the substance).
Chain of human ether-à-go-go-related gene (hERG) potassium channel (Q12809 whole entry, looked up): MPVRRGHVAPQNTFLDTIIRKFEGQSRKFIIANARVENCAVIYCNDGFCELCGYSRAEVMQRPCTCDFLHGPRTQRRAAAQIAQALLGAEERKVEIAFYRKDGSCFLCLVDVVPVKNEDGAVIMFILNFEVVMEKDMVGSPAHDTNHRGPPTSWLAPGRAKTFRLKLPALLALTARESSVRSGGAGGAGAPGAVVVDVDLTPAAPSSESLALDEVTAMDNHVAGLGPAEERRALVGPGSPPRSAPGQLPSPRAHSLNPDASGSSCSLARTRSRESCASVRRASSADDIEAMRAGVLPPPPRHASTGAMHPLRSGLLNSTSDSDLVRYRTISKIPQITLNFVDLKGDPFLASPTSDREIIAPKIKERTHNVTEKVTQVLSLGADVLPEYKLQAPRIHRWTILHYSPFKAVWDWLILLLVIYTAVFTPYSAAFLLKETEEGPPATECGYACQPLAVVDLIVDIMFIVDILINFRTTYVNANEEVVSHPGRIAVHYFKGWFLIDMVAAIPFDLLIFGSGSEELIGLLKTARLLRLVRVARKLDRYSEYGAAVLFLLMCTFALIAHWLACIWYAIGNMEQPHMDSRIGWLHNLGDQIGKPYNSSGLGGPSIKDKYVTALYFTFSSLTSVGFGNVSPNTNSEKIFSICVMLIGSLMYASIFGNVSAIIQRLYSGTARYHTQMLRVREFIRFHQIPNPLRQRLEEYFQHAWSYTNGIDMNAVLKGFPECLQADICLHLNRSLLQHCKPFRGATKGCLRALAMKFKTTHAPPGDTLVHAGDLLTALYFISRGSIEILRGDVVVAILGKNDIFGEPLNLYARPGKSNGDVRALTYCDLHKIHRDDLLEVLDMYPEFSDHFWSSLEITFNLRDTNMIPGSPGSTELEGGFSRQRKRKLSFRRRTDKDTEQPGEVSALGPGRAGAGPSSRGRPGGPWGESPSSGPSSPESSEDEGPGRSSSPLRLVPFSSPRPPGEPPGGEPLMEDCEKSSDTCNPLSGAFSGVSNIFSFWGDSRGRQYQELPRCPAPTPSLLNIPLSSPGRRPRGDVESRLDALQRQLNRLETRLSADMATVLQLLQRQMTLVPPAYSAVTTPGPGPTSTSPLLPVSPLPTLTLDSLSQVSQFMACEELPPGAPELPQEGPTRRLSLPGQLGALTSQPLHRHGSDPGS
In the case of `CCn1c(=O)cc(SCC(=O)N2CCN(C)CC2)c2ccccc21`, the “hERG current change (%, negative = inhibition) at 10uM” value is reported as 6.22%.
`Cc1ccc(C(=O)N(C)Cc2ccc(N3CCOCC3)cc2)cc1S(=O)(=O)NCc1ccccc1` was tested, and the “hERG current change (%, negative = inhibition) at 10uM” value was -55.6%.
For `Cc1ccc(NC(=O)CCN2CCc3ccccc3C2)cc1.Cl`, the “hERG current change (%, negative = inhibition) at 10uM” value was -60.8%.
`Nc1c(N(Cc2ccco2)C(=O)COc2ccccc2F)c(=O)[nH]c(=O)n1Cc1ccccc1` was tested, and the “hERG current change (%, negative = inhibition) at 10uM” value was 0.883%.
`O=C(c1cc(=O)[nH]c2ccccc12)N1CCN(c2ccccc2)CC1` was tested, and the “hERG current change (%, negative = inhibition) at 10uM” value was 2.12%.
With `CS(=O)(=O)O.Clc1cccc2c1Sc1ccccc1CC2N1CCNCC1` (stereo not drawn) the “hERG current change (%, negative = inhibition) at 10uM” value was -72.4%.
`CC1=C(C)CC(C(=O)Nc2nccs2)C(C(=O)O)C1` (stereo not drawn) was tested, and the “hERG current change (%, negative = inhibition) at 10uM” value was 28.7%.
`CCOC(=O)C1CCCN(CCC(=O)Nc2ccccc2C)C1.Cl` (stereo not drawn) was tested, and the “hERG current change (%, negative = inhibition) at 10uM” value was 12.5%.
For `CCOc1ccc(-c2nnc(-c3ccccc3)n2-c2ccccc2)cc1`, the “hERG current change (%, negative = inhibition) at 10uM” value was -18.8%.
In the case of `Cc1ccc(NC(=O)CN(C)Cc2ccc(Cl)cc2)cc1`, the “hERG current change (%, negative = inhibition) at 10uM” value is reported as -8.48%.
In the case of `CN(C)C1=NCCN1CCCC1CCCCC1`, the “hERG current change (%, negative = inhibition) at 10uM” value is reported as -38.6%.
`Cc1ccc(CNC(=O)c2cccnc2Cl)cc1` was tested, and the “hERG current change (%, negative = inhibition) at 10uM” value was 9.97%.
With `CCCCc1cc(=O)oc2c(C)c(OCC(=O)N3CCC(C(=O)O)(c4ccccc4)CC3)ccc12` the “hERG current change (%, negative = inhibition) at 10uM” value was 6.82%.
For `CCc1noc(C)c1C(=O)Nc1cccc(S(=O)(=O)N2CCCCCC2)c1`, the “hERG current change (%, negative = inhibition) at 10uM” value was -56%.
In the case of `CC1CCCN(Cc2cnc(Cl)s2)C1` (stereo not drawn), the “hERG current change (%, negative = inhibition) at 10uM” value is reported as 13%.
`CN(C)CCN(C(=O)C1=COCCO1)c1nc2ccc(F)cc2s1.Cl` was tested, and the “hERG current change (%, negative = inhibition) at 10uM” value was -73%.
For `CCOc1ccc(NC(=O)CSc2cn[nH]n2)cc1`, the “hERG current change (%, negative = inhibition) at 10uM” value was 3.89%.
With `Cc1cc(C)n(CC(O)CN(c2ccccc2)S(=O)(=O)c2ccc3ccccc3c2)n1` (stereo not drawn) the “hERG current change (%, negative = inhibition) at 10uM” value was -6.13%.
`COc1ccc(C(=O)Nc2cc(C)nn2-c2nc3ccccc3[nH]2)c(OC)c1` was tested, and the “hERG current change (%, negative = inhibition) at 10uM” value was -5.95%.
With `CCOC(=O)C1CCCN(C(=O)/C=C/c2cccc([N+](=O)[O-])c2)C1` (stereo not drawn) the “hERG current change (%, negative = inhibition) at 10uM” value was -41.8%.
`O/N=C/c1ccnc(SCc2ccccc2)n1` was tested, and the “hERG current change (%, negative = inhibition) at 10uM” value was -12.1%.
With `Cc1cc(C(=O)NC2CC(C)(C)Cc3c2cnn3-c2ccc(F)cc2)nn1C` (stereo not drawn) the “hERG current change (%, negative = inhibition) at 10uM” value was -14.8%.
For `NS(=O)(=O)c1cc(C(=O)O)cc(N2CCCC2)c1Oc1ccccc1`, the “hERG current change (%, negative = inhibition) at 10uM” value was 0.0774%.
In the case of `COc1ccc(NC(=S)NCCCN2CCCC2)cc1`, the “hERG current change (%, negative = inhibition) at 10uM” value is reported as 5.95%.
`CCC(=O)Nc1ccc(NC(=O)c2cccc3c(Br)cccc23)cc1` was tested, and the “hERG current change (%, negative = inhibition) at 10uM” value was 3.96%.
In the case of `CC(=O)c1ccc(OCCCCOc2ccc(C(C)=O)cc2)cc1`, the “hERG current change (%, negative = inhibition) at 10uM” value is reported as 21.4%.
With `CCN1CCN(c2cc(C)c3cc(NC(=O)c4ccc(C)c(C)c4)ccc3n2)CC1` the “hERG current change (%, negative = inhibition) at 10uM” value was -43.3%.
In the case of `CCOC(=O)C(NCCCCl)c1ccccc1` (stereo not drawn), the “hERG current change (%, negative = inhibition) at 10uM” value is reported as 2.53%.
In the case of `COc1ccc(CNC(=O)C(=O)NCC2CCCO2)cc1` (stereo not drawn), the “hERG current change (%, negative = inhibition) at 10uM” value is reported as 9.7%.
With `CCOC(=O)C1CCN(c2nc3c(C)cccn3c(=O)c2/C=C(\C#N)S(=O)(=O)c2ccccc2)CC1` the “hERG current change (%, negative = inhibition) at 10uM” value was -18.1%.
With `CCCc1cc(=O)[nH]c(SCC(=O)Nc2c(C)cccc2C)n1` the “hERG current change (%, negative = inhibition) at 10uM” value was 6.31%.
`COc1ccc(-c2csc(NC(C)c3nc4cc(C(=O)NCCCO)ccc4n3Cc3ccc(C)cc3)n2)cc1` (stereo not drawn) was tested, and the “hERG current change (%, negative = inhibition) at 10uM” value was 9.34%.
With `COc1ccc(NC(=O)CCC(=O)N(Cc2ccc(OC)c(OC)c2)c2nccs2)cc1` the “hERG current change (%, negative = inhibition) at 10uM” value was 13.5%.
With `CN(c1ccc(F)cc1)S(=O)(=O)c1ccc2[nH]cc(C(=O)O)c(=O)c2c1` the “hERG current change (%, negative = inhibition) at 10uM” value was 13.8%.
For `CCN1CCN(C(=O)c2ccccc2N(Cc2ccccc2)S(=O)(=O)c2ccc(OC)cc2)CC1`, the “hERG current change (%, negative = inhibition) at 10uM” value was -73.1%.
For `CCCn1c(CC)nc([N+](=O)[O-])c1S(=O)(=O)c1ccccc1`, the “hERG current change (%, negative = inhibition) at 10uM” value was -23.8%.
In the case of `C=CCOc1ccccc1CN1CCC(CO)(CCOc2ccccc2)CC1`, the “hERG current change (%, negative = inhibition) at 10uM” value is reported as -81.9%.
With `O=C(Nc1ncc2c(n1)CC(c1cccc(Cl)c1)CC2=O)c1ccco1` (stereo not drawn) the “hERG current change (%, negative = inhibition) at 10uM” value was -39%.
`COC1CCN(Cc2cn(Cc3ccccc3)nc2-c2cc3ccccc3o2)CC1` was tested, and the “hERG current change (%, negative = inhibition) at 10uM” value was -71.9%.
With `CCOc1cc(CNCCSc2nnnn2C)cc(Br)c1OCc1ccccc1.Cl` the “hERG current change (%, negative = inhibition) at 10uM” value was -23.1%.
`COC(=O)C1=C(C)N(CCc2ccccc2)C(=O)/C1=C\c1ccco1` was tested, and the “hERG current change (%, negative = inhibition) at 10uM” value was -4.19%.
`O=c1c2cn[nH]c2nc(SCc2cc(=O)n3cc(Br)ccc3n2)n1-c1ccc(Br)cc1` was tested, and the “hERG current change (%, negative = inhibition) at 10uM” value was -24.8%.
For `Cc1ccc(-n2c(SCC(=O)Nc3ccc4c(c3)OCCO4)nnc2-c2ccco2)cc1`, the “hERG current change (%, negative = inhibition) at 10uM” value was -30.9%.
In the case of `COc1cc([N+](=O)[O-])c(C(=O)N2CCOCC2)c([N+](=O)[O-])c1`, the “hERG current change (%, negative = inhibition) at 10uM” value is reported as 7.66%.
With `Cc1ccc(/C=N/Nc2cc(C)nc(N3CCOCC3)n2)cc1` the “hERG current change (%, negative = inhibition) at 10uM” value was 17.5%.
For `COCC(=O)Nc1nc2n(n1)C(c1ccccc1)CC(c1ccc(OC)cc1)N2` (stereo not drawn), the “hERG current change (%, negative = inhibition) at 10uM” value was -3.73%.
With `O=C(Nc1c(F)cc(F)cc1Br)c1cc(S(=O)(=O)N2CCN(c3ccccn3)CC2)ccc1F` the “hERG current change (%, negative = inhibition) at 10uM” value was -15.9%.
With `COc1ccc(CN2CCC(C)CC2)cc1OCc1ccccc1` the “hERG current change (%, negative = inhibition) at 10uM” value was -49.6%.
`Cc1ccc(N=C(N(C)C)P(=O)(N(C)C)N(C)C)cc1` was tested, and the “hERG current change (%, negative = inhibition) at 10uM” value was 17.4%.
For `COc1cc2c(cc1OC)C(COc1ccc([N+](=O)[O-])cc1)NCC2` (stereo not drawn), the “hERG current change (%, negative = inhibition) at 10uM” value was -76.6%.
`O=C(c1nc2ccccn2c1CN1CCN(c2ccccc2O)CC1)N1CCCC1` was tested, and the “hERG current change (%, negative = inhibition) at 10uM” value was 34.7%.
